TRHR agonist: activates the human TRH receptor; P34981; TRHR cells, calcium flux fluo-8, FDSS agonist mode; activation, % at 2 µM; hit rate 0.18% among 360,000; note: 0% is about no effect
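Read-out: compound-evoked intracellular calcium rise in TRHR cells, fluo-8 dye, kinetic FDSS fluorescence at 1 s/cycle following a 10-cycle baseline. Cells cultured overnight before dye loading (30 min–1.5 h, RT).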
TRHR PAM: allosteric enhancers of human TRH receptor; P34981; TRHR cells, fluo-8 calcium fluorescence, EC20 TRH enhancement; enhancement, % at 2 µM; hit rate 0.66% among 360,000; in the data active = enhancement above about 30%; note: 0% is about no effect
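Enhancer read-out: after compound pinning and an initial kinetic agonist-mode read, an EC20 of TRH (10 nM final) was injected and fluo-8 calcium signal (Ex 480/Em 530) followed at 1 s/cycle for 100 cycles in TRHR-expressing cells.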
D1 agonist: human D1 receptor agonism; P21728; HEK293 T-REx D1 cells, calcium flux, agonist mode; activation, % at 2 µM; hit rate 1% among 360,000; AID 504660; note: 0% is about no effect
Target sequence (P21728 whole entry, looked up): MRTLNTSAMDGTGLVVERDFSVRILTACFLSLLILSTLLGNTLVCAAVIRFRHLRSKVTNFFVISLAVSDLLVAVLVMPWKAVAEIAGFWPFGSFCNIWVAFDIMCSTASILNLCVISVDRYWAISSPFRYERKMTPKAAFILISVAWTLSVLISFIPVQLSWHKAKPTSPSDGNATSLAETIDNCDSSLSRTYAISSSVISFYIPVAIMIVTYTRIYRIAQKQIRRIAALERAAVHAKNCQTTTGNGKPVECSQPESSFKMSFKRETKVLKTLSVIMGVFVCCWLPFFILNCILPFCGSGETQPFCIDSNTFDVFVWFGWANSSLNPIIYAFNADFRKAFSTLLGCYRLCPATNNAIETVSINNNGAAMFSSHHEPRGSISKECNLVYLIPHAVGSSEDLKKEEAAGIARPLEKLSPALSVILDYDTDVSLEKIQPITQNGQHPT
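Tetracycline-induced HEK293 TREx D1 cells, force-coupled to calcium signalling, were dye-loaded with a no-wash calcium kit. Compound was pin-added after a 10 s baseline. Fluorescence was read kinetically at 1 cycle/s for 180 s, with calcium rises flagged as agonism.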
D1 PAM: potentiators of human D1 dopamine receptor | P21728 | HEK293 TREx D1 cells, calcium flux, dopamine EC20 potentiation | potentiation, % at 10 µM | hit rate 0.036% among 360,000 | AID 504651; in the data active = potentiation above about 30%; note: 0% is about no effect
D1 antag: human D1 dopamine receptor antagonism; P21728; HEK293 TREx D1 cells, calcium flux, dopamine EC80; hits give low values; activity change, negative = inhibition, % at 10 µM; hit rate 3.2% among 360,000; in the data active = activity change below about -30%; note: % is set by controls: 0 for no effect and ±100 for the full control effect
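Tetracycline-induced HEK293 Trex D1 cells, force-coupled to calcium, dye-loaded; compounds added and read 180 s, then EC80 dopamine added and calcium flux tracked kinetically another 180 s.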
Starred values were filed as active, the others as inactive; x = not tested or not shown; ! = a repeat was not active. Hits are enriched below; roughly 4.7% of the tested compounds scored in any of these assays. Cut-off read from the data, not from the text of the source, unless noted: active = activation above about 30%; inactive = the rest.

SMILES	TRHR agonist	TRHR PAM	D1 agonist	D1 PAM	D1 antag
Cc1ccc(S(=O)(=O)N2CCCC(C(=O)NCc3ccco3)C2)cc1Cl (centres undefined)	0	3	-1	2	5
COc1cccc(CNC(=O)Cc2ccc(NC(=O)N3CCSc4ncccc43)cc2)c1OC	0	1	1	-2	-7
O=C(CNC(=O)c1ccc(Br)o1)Nc1ccncc1	0	-1	0	-4	-64*
O=C(Nc1cccc([N+](=O)[O-])c1)Nc1ccc2c(c1)OCCO2	1	16	18	-7	-40*
COC(=O)CSCc1nc(-c2ccc(C(=O)OC)cc2)oc1C	0	2	4	-1	-1
Cc1cc(C)cc(OCC(=O)Nc2ccc(Cl)c(-c3nc4ncccc4o3)c2)c1	1	7	2	-5	-6
CCC1(c2ccc(F)cc2)NC(=O)N(CC(=O)N2c3ccccc3CC2C)C1=O (centres undefined)	6	0	85*	5	4
Cc1cc(OCC(=O)Nc2cccc(S(=O)(=O)N3CCCCC3)c2)ccc1Cl	1	-1	11	-5	-22
COc1ccc(NC(=O)C(c2ccc(C)cc2)N(C)C(=O)/C=C\c2ccc3c(c2)OCO3)cc1 (centres undefined)	1	8	5	0	-12
COc1ccc(Cn2c(CCC(=O)NCc3cccc(Cl)c3)nc3cccnc32)cc1	-2	11	3	4	13
NC(=Nc1ccc(Br)cc1)c1ccccc1	19	-15	45*	0	-39*
CCOc1ccc(NS(=O)(=O)c2ccc(C(=O)NCc3ccncc3)cc2)cc1	1	-1	12	-10	5
Cn1c(=O)c2cc(S(=O)(=O)N3CCOCC3)ccc2n(C)c1=O	-1	14	-1	5	-31*
CCOC(=O)c1ccc(CN(Cc2ccc(F)cc2)S(=O)(=O)c2ccc(F)c(C(=O)Nc3cc(Cl)ccc3OC)c2)cc1	0	-1	-1	0	23
O=C(NCc1ccccc1)C1CCCN1C(=O)Nc1ccccc1[N+](=O)[O-] (centres undefined)	0	6	1	11	-31*
O=C(Nc1nc(-c2ccccc2)ns1)c1cccs1	1	8	7	6	-32*
O=C1S/C(=C/c2ccc(N3CCOCC3)o2)C(=O)N1Cc1ccc(F)cc1	35*	-6	83*	-5	-4
COc1cc2[nH]c3c(Cl)ncnc3c2cc1OC	0	-4	2	0	-6
CCc1ccc(NC(=O)N(Cc2cn(CC)c3ccccc23)C2CCCCC2)cc1	1	0	3	3	6
O=C(O)c1cc(F)c(S(=O)(=O)N2CCN(S(=O)(=O)c3ccc4c(c3)OCCO4)CC2)cc1F	1	3	1	-2	-18
NCCCC[C@@H]1NC(=O)[C@H](CCC(=O)O)NC(=O)c2cc([N+](=O)[O-])cc(I)c2SC[C@@H](C(=O)NCC(N)=O)NC1=O	0	10	-1	-5	-44*
CCN1C(=O)c2ccccc2S(=O)c2ccc(C(=O)N3CCN(c4cccc(Cl)c4)CC3)cc21 (centres undefined)	0	-6	2	0	10
COc1ccc(CNC(=O)c2ccc(C(C)C)cc2)cc1	-1	-3	3	-4	-47*
CCOC(=O)c1c(NC(=O)c2nc(SC(C)C)ncc2Cl)sc2c1CCCC2	0	4	1	-2	3
Cc1ncc(CN2CCCC(C(=O)Nc3ccc(-c4cccc(F)c4)cc3)C2)n1C (centres undefined)	1	0	16	-13	-32*
SMILES	TRHR agonist	TRHR PAM	D1 agonist	D1 PAM	D1 antag
CN(Cc1ccccc1)C(=O)C(C(=O)c1ccc(F)cc1)n1cc(Cl)ccc1=O (centres undefined)	0	-6	1	-1	-24
CC(=O)N1N=C(c2ccc(NS(=O)(=O)c3ccccc3)cc2)CC1c1ccco1 (centres undefined)	0	-4	0	0	-36*
COc1cc(OC)cc(C(=O)NC2CC3CCC(C2)N3C)c1 (centres undefined)	1	1	1	-14	-54*
CN(C)c1ccc(NC(=O)Nc2ccc3snnc3c2)cc1	1	-8	16	-7	-48*
CCc1ccc(NC(=O)CC2C(=O)N(c3cccc(C)c3)C(=O)N2Cc2cccc(OC)c2)cc1 (centres undefined)	0	3	3	-1	-1
O=C(CSc1ncc(-c2ccc(F)cc2)n1Cc1ccco1)Nc1nccs1	3	-6	20	-4	6
Cc1cccc(NS(=O)(=O)c2cccc(C(=O)Nc3cccc(C(=O)O)c3)c2)c1	0	0	9	6	-22
CCCCOc1ccc(C(=O)NCC2(N3CCN(C)CC3)CCCCC2)cc1	-1	-6	-1	-1	-18
O=C(NNC(=O)c1ccccc1[N+](=O)[O-])c1ccc(NC(=O)c2ccccc2)cc1	6	-2	4	-21	-38*
CCC(=O)Nc1ccc(S(=O)(=O)N2CCc3ccccc32)cc1	0	7	8	-8	-41*
Cc1ccc(Nc2ccc(NCc3ccccc3)nn2)cc1C	0	10	7	-9	-44*
COc1ccccc1N1CCN(C(=O)c2cc(-c3ccc4c(c3)OCO4)on2)CC1	0	1	1	-4	-5
COCCN(Cc1ccco1)C(=O)c1cc2c(Cl)nc3ccc(C)cc3c2s1	0	4	1	-1	2
CCNC(=O)CSc1nc(-c2ccc(F)cc2)cs1	0	-2	0	-7	-31*
CCCCC(CC)COC(=O)CCCCC(=O)OCC(CC)CCCC (centres undefined)	1	4	-1	-3	x
Cc1cc(C)c2sc(N(CCCN(C)C)C(=O)CN3C(=O)c4ccccc4C3=O)nc2c1	3	0	42*	-6	-6
CC1CCc2nc(NC(=O)C3CCCO3)sc2C1 (centres undefined)	0	-1	1	6	7
Clc1ccccc1OCc1nc(-c2ccc(Br)o2)no1	0	-8	11	x	-41*
O=C(NCCN1CCOCC1)C(=O)c1c[nH]c2ccccc12	0	2	2	1	-52*
CCNc1nc(NCC)n2c(SCC(=O)Nc3ccc(F)cc3)nnc2n1	0	1	1	2	7
Cc1ccc(NC(=O)CCNS(=O)(=O)c2ccc(Br)s2)cc1	-1	4	0	6	7
O=c1[nH]c(-c2ccccn2)nc2sc(-c3ccccc3)cc12	1	1	7	3	-31*
CCOC(=O)c1c(S(=O)(=O)N2CCC(C(=O)NCc3ccc(F)cc3)CC2)c(C)n(C)c1C	0	-1	1	-3	32
O=C(COc1ccc(C(=O)c2ccccc2)cc1)NC1CCCCC1	0	-2	13	-3	-31*
CCc1nn(CC(=O)NCCCc2ccccc2)c(=O)c2cc3c(OC)cccc3n12	0	2	0	-2	-9

Compound activity deposited in PubChem by National Center for Advancing Translational Sciences (NCATS).
